# Data taken from PubChem BioAssay AID493056 (National Center for Advancing Translational Sciences (NCATS), 2011).
# Among all 360,000 compounds or so, about 2,400 (0.67%) were called active. What follows is part of a selection rich in actives, with near analogues and random picks from the rest. Unmarked numbers belong to inactive results. Cut-off read from the data, not from the text of the source: active = enhancement above about 30%; inactive = the rest.
# Target: Thyrotropin-releasing hormone receptor (Homo sapiens) (UniProt P34981)
# Assay: qHTS for Small Molecule Agonists and Allosteric Enhancers of Human TRH Receptor: Primary Screen for Enhancers; note: 0% is about no effect
# Details: TRHR cells, fluo-8 calcium fluorescence, EC20 TRH enhancement; at 2 µM; hits give high values
# Method in brief: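 Enhancer read-out: after compound pinning and an initial kinetic agonist-mode read, an EC20 of TRH (10 nM final) was injected and fluo-8 calcium signal (Ex 480/Em 530) followed at 1 s/cycle for 100 cycles in TRHR-expressing cells.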
# Thyrotropin-releasing hormone receptor (Homo sapiens), sequence (P34981 whole entry, looked up): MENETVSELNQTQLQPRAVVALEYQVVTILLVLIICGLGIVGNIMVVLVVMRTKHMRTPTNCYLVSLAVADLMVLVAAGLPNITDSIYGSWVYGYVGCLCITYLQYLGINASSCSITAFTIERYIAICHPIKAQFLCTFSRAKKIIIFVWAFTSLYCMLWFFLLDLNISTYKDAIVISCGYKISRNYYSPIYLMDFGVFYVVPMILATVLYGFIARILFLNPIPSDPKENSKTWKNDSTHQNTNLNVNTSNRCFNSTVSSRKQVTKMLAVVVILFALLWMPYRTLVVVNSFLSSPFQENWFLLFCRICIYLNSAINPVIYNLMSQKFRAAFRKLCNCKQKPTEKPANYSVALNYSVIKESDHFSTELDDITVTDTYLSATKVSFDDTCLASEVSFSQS
row,SMILES,enhancement
1,COc1cc(C(=O)N(Cc2ccc(C(C)C)cc2)C2CCS(=O)(=O)C2)cc(OC)c1OC (stereo not drawn),-5.35%
2,O=C1C(=O)N(CCCO)C(c2ccccc2)/C1=C(\O)c1ccc(Br)cc1 (stereo not drawn),46.2% (active)
3,O=c1o[nH]c(-c2ccccc2)c1N=Nc1c(F)cccc1Cl,45.6% (active)
4,CCCNc1ncnc2c1c(-c1ccccc1)cn2-c1ccc(OCC)cc1,-5.52%
5,Clc1ccc2nc(-c3ccccc3)nc(C(Cl)Cl)c2c1,2.39%
6,Cc1cccc(CC(=O)Nc2cccc(-c3cn4cccnc4n3)c2)c1,-2.19%
7,Cc1cc(C)cc(NS(=O)(=O)c2ccc(-c3cc(C)no3)s2)c1,-5.49%
8,CCOC(=O)N1CCC(NC(=O)c2cnn(-c3cccc(C)c3)c2C2CCN(C(=O)OC(C)(C)C)CC2)CC1,5.75%
9,O=C(CC1SC(N2CCCC2)=NC1=O)Nc1ccc(C(=O)NCCc2ccc(F)cc2)cc1 (stereo not drawn),33.4% (active)
10,CCOc1ccc(-c2cc3nc(C4CCN(C(=O)OC(C)(C)C)CC4)c(C(=O)Nc4cccc(CC)c4)cn3n2)cc1,12.9%
11,O=C(CSc1ccc(-c2cccs2)nn1)Nc1ccccc1F,35.3% (active)
12,CC(=O)N1CCCc2cc(S(=O)(=O)N3CCC(C(=O)NCc4ccc(C)cc4)CC3)ccc21,4%
13,Cc1ccc(CCNC(=O)c2ccc3c(c2)nc2n3CCC(C)C2)cc1 (stereo not drawn),-2.39%
14,CN1C(=O)c2cccc3c(N)ccc(c23)C1=O,50.3% (active)
15,COc1ccc(Cc2nc3ccc(C(=O)NCc4ccccc4Cl)cc3o2)cc1,3.9%
16,COc1ccc(/C=C/CN2CCCC(C(=O)c3cc(F)ccc3F)C2)cc1 (stereo not drawn),31.8% (active)
17,Cc1ccc2c(=O)c(C(=O)c3ccc(F)cc3)cn(CC(=O)NC3CCCCC3)c2n1,7.98%
18,Cn1c(=O)c2c(ncn2CC(=O)Nc2cccc(C(F)(F)F)c2)n(C)c1=O,-2.46%
19,COc1ccccc1-c1nnc(SCC(N)=O)o1,0.976%
20,N#Cc1ncc(C(F)(F)F)cc1Oc1cccnc1,-3.06%
21,COc1ccc(-c2csc(-c3c(N)c(C(=O)c4ccc(OC)c(OC)c4)n4ccccc34)n2)cc1,0.214%
22,COn1c(-c2ccc(Cl)cc2Cl)nc2ncccc21,31.3% (active)

row,SMILES,enhancement
1,COc1ccc(-c2[nH]c3c(c2-c2c(-n4cccc4)n(C)c(=O)n(C)c2=O)c(=O)n(C)c(=O)n3C)cc1,31.9% (active)
2,CCOC(=O)/C(C#N)=C\c1c(C)cc(C)c(COC(C)=O)c1C,14.9%
3,Cc1cn(C)c(CC(=O)NCc2ccccc2)c1C(=O)O,-2.62%
4,CCCC(=O)Nc1cc2nn(-c3ccccc3)nc2cc1C,-3.06%
5,CCCCn1c(=N)c(S(=O)(=O)c2ccccc2)cc2c(=O)n3cccc(C)c3nc21,1.28%
6,COc1cc(C(=O)NCC(=O)NCCSc2ccc(Br)cc2)cc(OC)c1OC,1.93%
7,O=C(CC(n1cncn1)C(Cl)(Cl)Cl)c1ccc([N+](=O)[O-])cc1 (stereo not drawn),0.518%
8,O=C(CNC(=O)c1ccc(Cl)cc1Cl)OC(C(=O)Nc1cc(C(F)(F)F)ccc1Cl)c1ccccc1 (stereo not drawn),10.6%
9,COc1ccccc1-c1cc2nc(C)c(CCC(=O)O)c(C)n2n1,5.74%
10,O=C(NCc1cccs1)c1ccc(Br)o1,-3.47%
11,Cc1nn(C)cc1N1C(=O)c2cccc3c(N)ccc(c23)C1=O,30% (active)
12,Cc1cccc(-n2c(=O)c3c(c4cc(C)ccc4n3C)n(CC(=O)Nc3ccccc3Cl)c2=O)c1,-2.31%
13,O=C(COC(=O)c1c2c(nc3ccccc13)CCCC2)c1ccc(Br)s1,35% (active)
14,COC(=O)c1cc(N2CCNCC2)nc2ccccc12,50.7% (active)
15,CCNC(=O)c1ccc(OCC(=O)Nc2ccc(F)cc2)c(OC)c1,13.5%
16,O=C(CSc1ccc(-c2ccccn2)nn1)Nc1ccccc1,-3.04%
17,CCCOc1ccc(Cc2c(O)nc(SC)[nH]c2=O)cc1C,40.1% (active)
18,COC(=O)c1ccccc1NC(=O)c1ccc(C#N)cc1,6.65%
19,CC(C)(C)c1ccc(OCC(=O)N2CCC(c3nc4ccccc4s3)CC2)cc1,-1.99%
20,Cc1ccc(S(=O)(=O)N2CCN(C)CC2)cc1,33.6% (active)
21,O=C(Nc1ncccn1)c1cccs1,35.8% (active)
22,CC(C)(C)n1c(=O)[nH]c2c(c1=O)CCC2,-6.6%

row,SMILES,enhancement
1,Cn1nnnc1Sc1ncnc2scc(-c3ccccc3[N+](=O)[O-])c12,-1.81%
2,CCOC(=O)Cc1csc(NC(=O)CN(C)S(=O)(=O)c2ccc3c(c2)CCC(=O)N3)n1,32.8% (active)
3,Cc1ccccc1N1CCN(S(=O)(=O)c2ccc3ccccc3c2)CC1,-5.29%
4,Cc1ccc(C(=O)Cn2cccn2)cc1,-2.28%
5,Cc1cccc(-c2nnc(SCC(=O)N3CCCc4ccccc43)o2)c1,-6.5%
6,CN(C)c1ccc(C(=O)NCC(=O)OC(C(=O)Nc2cc(C(F)(F)F)ccc2Cl)c2ccccc2)cc1 (stereo not drawn),-3.56%
7,Cc1ccc(C(=O)Nc2ccc(OCc3cc(=O)n4c5c(sc4n3)CCCC5)cc2)cc1,-8.75%
8,Cc1nc2sc(C)c(C)n2c(=O)c1S(=O)(=O)NCCc1ccc(Cl)cc1,2.98%
9,COc1ccc(NC(=O)CC2SC(N3CCCCC3)=NC2=O)cc1OC (stereo not drawn),1.49%
10,O=C(CN1CCN(c2ncccn2)CC1)Nc1ccccc1C(F)(F)F,0.988%
11,CCn1c2ccccc2c2nnc(SCC(=O)O)nc21,-1.5%
12,Cc1ccc(Nc2c(-c3ccc(N(C)C)cc3)nc3nc[nH]n23)cc1,1.88%
13,COc1ccc(CCNC(=O)C2CCCN(Cc3nc(-c4cccc(Cl)c4)oc3C)C2)cc1OC (stereo not drawn),-8.38%
14,Cc1ccc(NC(=O)COC(=O)CNC(=O)c2ccc(Cl)cc2Cl)cc1S(=O)(=O)N1CCOCC1,1.95%
15,CCc1nn(CC(=O)N2CCN(c3ccc(Cl)cc3)CC2)c(=O)c2cc3occc3n12,3.41%
16,CC(C)Cn1c(C2CC(=O)N(c3ccccc3Cl)C2)nc2ccccc21 (stereo not drawn),-0.635%
17,CCOC(=O)c1sc(NC(=O)CSc2nc(O)c(Cc3ccccc3)c(=O)[nH]2)nc1C,0.15%
18,O=C(/C=C/c1ccc(Cl)c([N+](=O)[O-])c1)c1cccnc1,36.2% (active)
19,CCOc1ccc(C(=O)c2cn(Cc3ccc(F)cc3)c3ccc(F)cc3c2=O)cc1,-6.47%
20,CCOc1ccc(-c2cc(C)n3nc(C(=O)Nc4ccc(C)c(C)c4)cc3n2)cc1,4.67%
21,N#Cc1ccc(Oc2cc(C(F)(F)F)nc(-c3ccccn3)n2)cc1,55.8% (active)
22,CCn1nc(C)c(CNC(=O)C2CCC(=O)N(Cc3cccc(F)c3)C2)c1C (stereo not drawn),31.7% (active)

row,SMILES,enhancement
1,O=C(C1COc2ccccc2O1)N(Cc1cccnc1)c1nc2c(F)cc(F)cc2s1 (stereo not drawn),-1.37%
2,O=C(NC1CCCCCCC1)c1cccs1,-1.69%
3,COc1ccc(Nc2cc(=O)n(-c3ccccc3)c3c2c(=O)n(C)c(=O)n3C)cc1,-11.6%
4,O=S(=O)(c1ccc2c(c1)OCCO2)N1CCN(S(=O)(=O)c2cc(F)ccc2F)CC1,6.77%
5,CCCn1c2ccccc2c2cnn(CC(=O)NCCCOC(C)C)c(=O)c21,10.8%
6,Cc1ccc(Cl)cc1N1CCN(C(=O)C2CCC(CNS(=O)(=O)c3cccs3)CC2)CC1 (stereo not drawn),4.4%
7,Cc1ccccc1NC(=O)Cn1c(=O)n(CCCCC(=O)NCc2ccccc2Cl)c(=O)c2ccccc21,2.95%
8,CN(C)c1ccnc(Oc2ccc(F)cc2)c1C#N,4.36%
9,Cc1ccc(CN2CCc3nc(N4CCN(C)CC4)ncc3C2)cc1,-1.43%
10,Cc1ccc(NC(=O)CCCn2c(=O)c3cccn3c3ccccc32)cc1Cl,1.3%
11,CCOC(=O)C1=C(O)/C(=C/c2ccc(OCC(=O)Nc3ccc(C)cc3)cc2)N=C1C,-0.756%
12,Cc1ccc(C)c(N2CCN(CCCNC(=O)Nc3ccc(Cl)cc3)CC2)c1,2.7%
13,CC1Cc2cc(S(=O)(=O)CCC(=O)NCc3ccc(Cl)cc3)ccc2N1C(=O)C1CC1 (stereo not drawn),3.17%
14,Cn1c(SCC(=O)N2CCCc3ccccc32)ncc(C(=O)Nc2ccc(F)cc2)c1=O,7.76%
15,COc1cccc(-n2ccn(CC(=O)NCc3ccc(C)cc3)c(=O)c2=O)c1,6.62%
16,COC(=O)c1c(NC(=O)c2ccc(Cl)c(Cl)c2)sc2c1CCCC2,12.7%
17,COC(=O)/C(C#N)=C/c1occc1C,32.7% (active)
18,COC1=C/C(=C/c2c(N)n3nc(CC(=O)N4CCOCC4)sc3nc2=O)C=CC1=O,2.92%
19,COC(=O)c1sc2ncccc2c1-n1c(C)ccc1C,4.46%
20,COc1cccc(C(=O)NC2CCN(C#N)CC2)c1,-0.807%
21,Cc1ccc(NNC(=O)c2cccs2)cc1Cl,-3.86%
22,COc1ccc(C2(O)C(=O)Nc3ccccc32)cc1 (stereo not drawn),-4.9%
